Screening results: PubChem BioAssay, National Center for Advancing Translational Sciences (NCATS)
VACV mCherry inh: qHTS for Stage-Specific Inhibitors of Vaccinia Orthopoxvirus: mCherry Reporter Primary qHTS; Vaccinia virus mCherry reporter infection, fluorescence; Potency, µM (series often up to 36.5 µM), actives largely listed as inhibitors; actives 0.63% (n = 310,000); AID 720579, 2013; calls by dose curve; tested in A549 cells; note: nearly all actives have a fitted effect of over 35% in size
HCMV inh: qHTS Assay for inhibitors of the human cytomegalovirus (HCMV); AID 1259415, 2018; actives 4.5% (n = 410,000); activity change, negative = inhibition, % at 57.5 µM; HFF cells, HCMV-luciferase reporter, 72 h; active compounds read low; in the data active = activity change below about -60%; inconclusive = no clear call, values can overlap the other calls; inactive = above about -39%
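Human foreskin fibroblasts infected with luciferase-reporter HCMV at MOI 1 PFU/cell, compounds at two doses. Luciferase measured 72 h post infection; normalized to buffer-only basal and Salinomycin (10uM) controls.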
FMDV antiviral: High Throughput Screening for Foot and Mouth Disease Virus Antivirals. FMDV antiviral cell-based qHTS. actives 1.2% (n = 410,000). Potency, µM (top dose mostly 57.9 µM), hits mostly inhibitors; calls by dose curve; tested in HEK293T cells; note: read-out not given here; nearly all actives have a fitted effect of over 45% in size
HCV inh: qHTS Assay for Inhibitors of Hepatitis C Virus (HCV); Huh7.5.1 HCVcc-Cre infection, luciferase reporter, 44 h; Potency, µM (titrated, usually from 41.8 µM), actives largely listed as inhibitors; actives 3.4% (n = 340,000); active = well fitted inhibition curve with a large enough effect; inconclusive = small, poorly fitted or top-dose-only effect, or another doubt; inactive = no such curve, though single readings can be large or run the other way
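Whole-lifecycle infectious HCVcc-Cre system; cells 1,000/well, compound then virus (~0.5 moi) added 4 h after plating, 44 h culture. Luciferase read 15 sec following 15 min substrate incubation, room temp.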
Vaccinia Venus: qHTS for Stage-Specific Inhibitors of Vaccinia Orthopoxvirus: Venus Reporter Primary qHTS; actives 0.46% (n = 330,000); AID 720580, 2013; Potency, µM (doses to about 36.5 µM), hits mostly inhibitors; Vaccinia virus Venus reporter expression, fluorescence; calls by dose curve; tested in A549 cells; note: nearly all actives have a fitted effect of over 30% in size
Large screens that a line does not name were inactive. Most compounds without a hit are left out; they make up all but 7.3% or so of the library.

Cc1ccccc1-n1nc(CSc2nc3ccccc3[nH]2)c(-c2ccccc2)c1N	HCMV inh -87, FMDV antiviral inconclusive, HCV inh inconclusive
CC(=O)Oc1ccc(-c2csc(Nc3cccnc3)n2)cc1	HCMV inh -102, HCV inh inconclusive
Cn1c2ccccc2c2ccc3c(c21)C(=O)C=CC3=O	FMDV antiviral 20µM, HCV inh inconclusive
COc1cc(NC(=O)N2CCC(CN3CCCCCC3)CC2)cc(OC)c1OC	none (no result: HCV inh)
CC1CCN(S(=O)(=O)c2ccc3c(c2)C(=NO)c2cc(S(=O)(=O)N4CCC(C)CC4)ccc2-3)CC1	VACV mCherry inh 2.8µM, HCMV inh -99, FMDV antiviral inconclusive, HCV inh 2µM, Vaccinia Venus inconclusive
Oc1c(CN2CCCCC2)ccc2cccnc12	VACV mCherry inh 8.9µM, HCMV inh -74, HCV inh 10µM, Vaccinia Venus inconclusive
COc1cc(/C=C/C(=O)c2ccc(NS(=O)(=O)c3ccc(C)cc3)cc2)cc(OC)c1O	VACV mCherry inh inconclusive, HCMV inh -101, HCV inh inconclusive
[O-][N+](=NC1C=Cc2ccccc21)C1C=Cc2ccccc21 (stereo unspecified)	VACV mCherry inh inconclusive (no result: HCMV inh, FMDV antiviral, HCV inh)
COc1cc2c(c(OC)c1OC)-c1c(cc(OC)c(OC)c1OC)C[C@H](C)[C@H](C)C2	VACV mCherry inh inconclusive, HCMV inh -62.9
COc1ccc(Cl)cc1N1CC(c2nc3ccccc3[nH]2)CC1=O (stereo unspecified)	HCMV inh -99
CCc1ccccc1N1C(=O)N(Cc2ccccc2C)c2ccccc2S1(=O)=O	VACV mCherry inh inconclusive, HCMV inh -105, Vaccinia Venus inconclusive (no result: HCV inh)
Cc1cc(C)cc(NC(=O)N2CCC(N3CCCCC3)CC2)c1	none (no result: HCV inh)
COc1cccc2[nH]c3c(N4CCC(C)CC4)ncnc3c12	HCV inh inconclusive (no result: VACV mCherry inh, Vaccinia Venus)
Cc1c(C(=O)NCC2(c3ccccc3)CCOCC2)cnn1-c1nccc(-c2ccco2)n1	none (no result: HCMV inh, HCV inh)
O=C(COc1ccc(Cl)cc1)NCC(c1ccco1)S(=O)(=O)c1ccc(Cl)cc1 (stereo unspecified)	none (no result: HCV inh)
Cc1cccc(N2C(=O)NC(=O)/C(=C\C=C\c3ccco3)C2=O)c1	FMDV antiviral 7.1µM, HCV inh inconclusive (no result: VACV mCherry inh, Vaccinia Venus)
COc1ccc(N2CCN(C(=O)CCNS(=O)(=O)c3cccs3)CC2)cc1	VACV mCherry inh inconclusive, Vaccinia Venus 12.6µM (no result: FMDV antiviral)
COc1ccc(OCCCn2c(CCNC(=O)C3CCCCC3)nc3ccccc32)cc1	none (no result: HCMV inh, FMDV antiviral, HCV inh)
CCCn1c(=O)c2sccc2n2c(CCCC(=O)N3CCN(c4cccc(C)c4C)CC3)nnc12	FMDV antiviral 15.8µM (no result: HCV inh)
Cc1ccn2c(=O)cc(COc3cccc(NC(=O)Nc4cccc(Cl)c4C)c3)nc2c1	VACV mCherry inh inconclusive, Vaccinia Venus inconclusive (no result: HCV inh)
CO[C@H]1[C@H](NC(=O)c2ccncc2)c2ccccc2C12CCN(C(=O)c1ccoc1)CC2	none (no result: HCMV inh, HCV inh)
COc1ccc(NS(=O)(=O)c2cc(NC(=O)c3cnccn3)ccc2N2CCCC2)cc1	HCMV inh inconclusive, HCV inh inconclusive, Vaccinia Venus inconclusive
COc1ccc(-c2cc(C(=O)Nc3cccc(O)c3)no2)cc1	FMDV antiviral 20µM (no result: VACV mCherry inh, Vaccinia Venus)
Cc1cc(N2CCOCC2)n2nc(-c3cccc(F)c3)cc2n1	HCV inh inconclusive (no result: VACV mCherry inh, Vaccinia Venus)
FC(F)Oc1ccc(NC(=S)NCc2ccccc2)cc1Cl	HCMV inh inconclusive, HCV inh 13µM (no result: VACV mCherry inh, Vaccinia Venus)
COc1ccc(/C=N/NC(=O)c2cccc([N+](=O)[O-])c2)cc1O	none
COc1ccc(C(=O)N2CCc3cc4c(cc3C2C)OCCCO4)cc1 (stereo unspecified)	FMDV antiviral inconclusive, HCV inh 1.6µM
C#CCOC(=O)c1ccccc1C(=O)n1nnc2ccccc21	FMDV antiviral 22.4µM (no result: VACV mCherry inh, Vaccinia Venus)
COc1cccc(-c2cc(C(=O)Nc3cc(C)n(Cc4ccc(Cl)cc4)n3)no2)c1	HCMV inh -79.7, FMDV antiviral inconclusive, HCV inh 6.31µM (no result: VACV mCherry inh, Vaccinia Venus)
O=c1cc(-c2ccccc2[N+](=O)[O-])oc2ccccc12	HCMV inh -66, Vaccinia Venus inconclusive
CCOC(=O)c1cc(C#N)c(N2CCN(C(=O)c3cccc(C(F)(F)F)c3)CC2)nc1C(F)(F)F	HCMV inh inconclusive, HCV inh 8.9µM
Cc1ccc(CSc2ncc(Cl)c(C(=O)NCc3ccccc3)n2)cc1	none (no result: HCV inh)
COc1ccc(N2CCN(C(=O)c3cc4c(s3)-c3ccccc3S(=O)(=O)C4)CC2)cc1	VACV mCherry inh inconclusive, HCV inh 10µM
CN(C)c1ccc(/C=C(\C#N)c2ccccc2)cc1	HCV inh inconclusive (no result: HCMV inh)
COc1cc([N+](=O)[O-])cc(/C=N/NC(=O)c2ccc(NC(=O)c3ccc(C)cc3)cc2)c1O	HCMV inh -101.6, FMDV antiviral inconclusive, HCV inh 2.51µM
CCOC(=O)C1(Cc2ccc(Cl)cc2)CCN(CCCn2cccn2)CC1	HCMV inh -62, FMDV antiviral inconclusive, HCV inh 3.2µM
O=C(N/N=C/c1cc(Br)ccc1O)c1ccccc1Cl	VACV mCherry inh inconclusive, HCMV inh -65, HCV inh inconclusive, Vaccinia Venus inconclusive
CCc1ccc(C(C(=O)NC2CCCC2)N(C(=O)/C=C/C(=O)Nc2cc(C)on2)c2ccccc2C)cc1 (stereo unspecified)	VACV mCherry inh inconclusive, HCV inh inconclusive, Vaccinia Venus inconclusive
Cc1cccc2cc(CN(Cc3ccccc3)Cc3nnnn3Cc3ccccc3)c(=O)[nH]c12	none (no result: HCMV inh, FMDV antiviral, HCV inh)
CCCCn1c(N)c(N(CCOC)C(=O)C2CCN(S(=O)(=O)c3ccc(Cl)cc3)CC2)c(=O)[nH]c1=O	HCMV inh -70.0
COc1ccc(OC)c(C(=O)N2CCOc3ccc(C(C)(O)CN(C)C)cc3C2)c1 (stereo unspecified)	none (no result: HCMV inh, HCV inh)
NC(=S)N=Nc1c(O)n(Cc2ccc(Br)cc2)c2ccccc12	VACV mCherry inh 1µM, HCV inh 1µM, Vaccinia Venus 1µM
O=S(=O)(c1ccc(F)cc1)N1CCN(c2nc(-c3cccs3)nc3ccccc23)CC1	none (no result: HCMV inh, FMDV antiviral, HCV inh)
O=C(/C=C/c1ccc(OCCCF)cc1)Nc1ccnc(-c2ccncc2)n1	HCMV inh inconclusive, FMDV antiviral 22µM, HCV inh inconclusive
Cc1sc2nc(-c3ccccn3)[nH]c(=O)c2c1-c1ccccc1	VACV mCherry inh inconclusive, HCMV inh -61.5, HCV inh 10µM
CCN1Cc2c(/C=C/c3ccccc3)nc3ccc(OC)cc3c2N(c2cccc(Cl)c2)C1	VACV mCherry inh inconclusive, HCMV inh -102, FMDV antiviral 40µM, HCV inh 18µM, Vaccinia Venus inconclusive
Cc1ccc(Cl)cc1N1CCN(C(=O)c2noc(C(C)C)c2[N+](=O)[O-])CC1	HCMV inh -92.5, HCV inh 3.55µM (no result: VACV mCherry inh, Vaccinia Venus)
CCC/C=C1/CCCOC(C(=O)NCc2ccccc2)(C(F)(F)F)C1 (stereo unspecified)	HCV inh 0.891µM
